This is an account of results in PubChem BioAssay AID504766 (The Scripps Research Institute Molecular Screening Center, 2011).

Values joined by “and” are separate entries in the source; they are usually repeats but may differ in a detail not shown here. Identical values can stand only once. Screen size: about 340,000 compounds; about 3,400 (1%) were called active. The sample holds actives, similar compounds and a random draw of the others, so the mix is not that of the screen.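 The calls were made as follows: active = inhibition above the mean over all tested compounds plus 3 SD (cut at about 4.2% in these data); inactive = the rest.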

In the assay the target is Nuclear receptor subfamily 0 group B member 1 (Homo sapiens) (UniProt P51843). In words: relief of DAX1 transcriptional repression – cell-based, HEK293, Gal4-DAX1, luciferase luminescence, primary screen (AID 504766).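 Also: 0% = DAX1-transfected cells with DMSO and 100% = empty-vector control cells with DMSO; inhibition shows as a rise in luminescence from relieved DAX1 repression.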 The note with it: HEK293 Gal4-DAX1 luciferase reporter, at 6.75 µM, hits give high values.
Sequence of Nuclear receptor subfamily 0 group B member 1 (Homo sapiens) (P51843 207-470 limits assumed): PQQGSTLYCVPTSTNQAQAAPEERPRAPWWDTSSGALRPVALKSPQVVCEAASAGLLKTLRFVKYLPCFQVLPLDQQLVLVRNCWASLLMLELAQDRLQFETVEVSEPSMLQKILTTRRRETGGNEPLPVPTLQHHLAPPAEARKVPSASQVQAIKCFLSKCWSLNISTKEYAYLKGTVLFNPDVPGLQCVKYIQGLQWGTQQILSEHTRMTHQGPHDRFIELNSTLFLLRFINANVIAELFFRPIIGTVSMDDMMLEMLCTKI
On to `N#CCCN1CCN(S(=O)(=O)c2ccc(S(=O)(=O)NC3CCCCC3)cc2)CC1`, for which the inhibition is 4.67% (active).

Turning to `COc1ccccc1N1CCN(C(=O)c2cc3c(-c4ccc(Cl)cc4)nn(C)c3s2)CC1`, the inhibition was 2.84% (inactive).

Regarding `Cc1cccc(Nc2nc(-c3ccccc3)cs2)n1`, the inhibition was 7.24% (active).

As to `O=S(=O)(c1cccc(C(F)(F)F)c1)N1c2ccccc2-n2cccc2C1c1cccnc1` (stereo unspecified), the inhibition is 0.07% (inactive).

Turning to `COc1ccc(CNC(=O)C2CCC(CNc3c(N4CCOCC4)c(=O)c3=O)CC2)cc1` (stereo unspecified), the inhibition is -0.15% (inactive) and -0.24% (inactive).

With `COc1ccc(NC(=O)c2cc(=O)[nH]c3ccccc23)cc1S(=O)(=O)N1CCOCC1`, the inhibition is 1.51% (inactive).

As for `Cc1ccc(S(=O)(=O)N2CCCCC2)cc1NC(=O)CCNC(=O)c1ccccc1Cl`, the inhibition is 0.48% (inactive).

For `Cc1ccc(OCc2nc3ccccc3n2C)cc1`, the inhibition was 4.76% (active).

Take `O=C1CC(c2ccccc2)CC(O)=C1C=NCCN1CCOCC1` (stereo unspecified): the inhibition was -0.18% (inactive).

Turning to `COc1ccc(-c2ccc(CN3C(CC(C)C)C(=O)N(Cc4cn(CC5CCCCC5)nn4)CCS3(=O)=O)cc2)cc1` (stereo unspecified), the inhibition was 1.23% (inactive).

`Nc1cccc(OCCCCCOc2cccc(N)c2)c1`: the inhibition was -0.21% (inactive).

For the molecule `CCOc1cc(/C=N/NC(=O)c2c(C)nc3ccc(Cl)cn23)ccc1O`, the inhibition is 0.71% (inactive).

`O=C(O)c1ccc(S(=O)(=O)N2CCOCC2)o1`: the inhibition was 6.4% (active).

For the molecule `Cc1ccc(S(=O)(=O)NN=C2CC(C)(C)CC(=O)C2(C)C)cc1`, the inhibition was 1.47% (inactive).

Take `Cc1ccc(C(=O)OC2CCCN(C)C2)cc1` (stereo unspecified): the inhibition is 1.89% (inactive).

Turning to `O=C(NCCN1CCOCC1)C1CCN(S(=O)(=O)c2ccccc2)CC1`, the inhibition is 4.19% (inactive).

As to `O=C(CCCN1C(=O)C(c2ccccc2)Oc2cccnc21)Nc1ccccc1Br` (stereo unspecified), the inhibition was 0.05% (inactive).

In the case of `CC1(c2cccc(Br)c2)NC(=O)N(CC(=O)NCCC2=CCCCC2)C1=O` (stereo unspecified), the inhibition is 1.45% (inactive).

`CCC(Oc1ccccc1)C(=O)OCC(=O)Nc1c(C)nn(-c2ccccc2)c1C` (stereo unspecified): the inhibition is 0.21% (inactive).

For the molecule `COc1ccc(C(=O)OCC(=O)c2cc(C)n(CC3CCCO3)c2C)cc1[N+](=O)[O-]` (stereo unspecified), the inhibition is 0.28% (inactive).

Take `CC(=O)NC(Cc1c[nH]c2ccccc12)C(=O)O` (stereo unspecified): the inhibition was 9.87% (active).

As for `COc1ccc(Cn2c(=O)cc(C)[nH]c2=S)cc1`, the inhibition was 4.43% (active).

As for `CC(C#N)(NC(=O)CN1CCN(S(=O)(=O)c2cc(C(F)(F)F)ccc2Cl)CC1)C1CC1` (stereo unspecified), the inhibition is 4.49% (active).

`CC(Sc1ccc(S(=O)(=O)N2CCN(C)CC2)cn1)C(=O)NC1CCCC(C)C1C` (stereo unspecified): the inhibition was 0.86% (inactive).

For the molecule `COc1ccc(CCNC(=O)CN(c2ccccc2)S(=O)(=O)c2ccccc2)cc1`, the inhibition is -1.2% (inactive).

`CCOC(=O)c1cc(-c2sc(NC(=O)c3ccccc3)nc2C)n(Cc2ccccc2)n1`: the inhibition was -1.03% (inactive).

For `N#CCCN1CCN(S(=O)(=O)c2ccc(S(=O)(=O)NC3CC3)cc2)CC1`, the inhibition is -1.02% (inactive).

With `O=C(Nc1ncccc1O)c1ccc(S(=O)(=O)N2CCCCCC2)cc1`, the inhibition is 1.6% (inactive).

As to `COc1ccc(NC(=O)COC(=O)C2COc3ccccc3O2)cc1` (stereo unspecified), the inhibition was 0.47% (inactive).

For `COc1ccc(C(C)(C)C)cc1NC(=O)CN(C)C1=NS(=O)(=O)c2ccccc21`, the inhibition is 0.35% (inactive).

As for `O=C(CCc1ccc(S(=O)(=O)N2CCOCC2)cc1)NN=C1CCCCCCC1`, the inhibition is 0% (inactive).

Take `CC(C)NC(=S)NN=C1CCCCCCCCCCC1`: the inhibition is -0.27% (inactive).

`COc1ccc(Cn2c(=O)oc3ccccc32)cc1`: the inhibition was 0.51% (inactive).

Consider `Cc1cc(NC(=O)c2cc3ccccc3o2)no1`, for which the inhibition is 0.08% (inactive).

Consider `O=C(NCCc1cccc(F)c1)C1CC(O)CN1C(=O)Nc1ccccc1` (stereo unspecified), for which the inhibition was 0.98% (inactive).

As to `Cc1ccc(NC(=O)c2ccco2)cc1`, the inhibition is 7.13% (active).

For `Cc1noc(C)c1NC(=O)N(C)C[C@@H]1Oc2cc(Br)ccc2S(=O)(=O)N([C@@H](C)CO)C[C@H]1C`, the inhibition was 0.32% (inactive).

As to `CC1C/C(=N/NC(=O)c2cccs2)CC(C)(C)C1` (stereo unspecified), the inhibition is 5.93% (active).

Regarding `COc1ccc(/C=C2\N=C3CCCN3C2=O)cc1`, the inhibition is 4.84% (active).

As for `CN1CCc2c(sc3c2c(NCc2ccco2)nc2nnnn23)C1`, the inhibition is 5.18% (active).

For `CC1(C)CN(Cc2cccnc2)C(=O)[C@H]1CC(=O)Nc1ccc(Br)cc1`, the inhibition is -0.18% (inactive).

On to `COC(=O)c1cccc(N(C(=O)CNC(=O)c2cccs2)C(C(=O)NCC2CCCO2)c2ccc(OC)c(OC)c2)c1` (stereo unspecified), for which the inhibition is 4.73% (active).

`Cc1cc(C)n(-c2nc(O)cc(=O)[nH]2)n1`: the inhibition is 4.76% (active).

Take `COCC(=O)N(C)C[C@H]1Oc2cc(Br)ccc2S(=O)(=O)N([C@H](C)CO)C[C@H]1C`: the inhibition is 1.77% (inactive).

Consider `OCC1OC(n2cnc3c(N4CCCC4)ncnc32)C(O)C1O` (stereo unspecified), for which the inhibition was -0.3% (inactive).

As to `COC(=O)C1=C(C)N(C)C(C)=C(C(=O)OC)C1c1cccc(Br)c1`, the inhibition was -0.19% (inactive).

`O=C(NCCCn1ccnc1)c1cc(-c2ccccc2)on1`: the inhibition was 4.72% (active).

As for `CCCOC(=O)c1ccc(N2C(=O)c3ccccc3C2=O)cc1`, the inhibition was -0.27% (inactive).

With `N#Cc1c(NC(=O)CCCl)sc2c1CCCCC2`, the inhibition is 1.1% (inactive).

For the molecule `O[C@H]1CN(Cc2cccs2)[C@@H](c2ccc(Cl)cc2)C[C@@H]1n1cc(C2CC2)nn1`, the inhibition is 0.8% (inactive).

In the case of `COc1ccc(/C=C2\SC(=S)N(CCC(=O)N3CCOCC3)C2=O)cc1OC`, the inhibition was -0.88% (inactive).

Regarding `COc1c(N2CCN(C(=S)Nc3ccccc3F)C(C)C2)c(F)cc2c(=O)c(C(=O)O)cn(C3CC3)c12` (stereo unspecified), the inhibition is 4.24% (active).

Consider `COc1ccccc1C(=O)NC(=S)Nc1ccc(N2CCOCC2)cc1`, for which the inhibition was 0.43% (inactive).

As for `OCCC1CN(Cc2cccc(OC3CCCC3)c2)CCN1Cc1ccsc1` (stereo unspecified), the inhibition was 5.86% (active).

With `O=C(CN1CCCSc2ccccc21)N1CCN(S(=O)(=O)c2cccc(F)c2)CC1`, the inhibition is -0.31% (inactive).

With `CC(=O)Nc1cccc(C(=O)OCN2C(=O)c3ccccc3C2=O)c1`, the inhibition was 0.92% (inactive).

Take `Cc1ccc2cccc([N+](=O)[O-])c2n1`: the inhibition was 0.58% (inactive).

For `O=C(c1cc(S(=O)(=O)N2CCOCC2)ccc1Cl)N1CCOCC1`, the inhibition was 0.61% (inactive).

For the molecule `Cc1ccc(Cc2c(-c3ccccc3)nc3ccc(Cl)cn23)cc1`, the inhibition is -0.15% (inactive).

For the molecule `Cc1cccc(NC(=O)CN2C(=O)CNC2=O)c1`, the inhibition was 1.34% (inactive).

Consider `O=C(N/N=C/c1ccc([N+](=O)[O-])cc1)c1c[nH]c2ccccc12`, for which the inhibition is 5.39% (active).

Take `CC(=O)N1C(=O)C2(Nc3ccccc3N2)c2ccccc21`: the inhibition was 0.59% (inactive).

Turning to `COC(=O)C(Cc1c[nH]c2ccccc12)NC(=O)CCNC(=O)c1ccco1` (stereo unspecified), the inhibition was 0.93% (inactive).

On to `CCOC(=O)C1C(c2ccc(OC)c(OC)c2)c2c([nH][nH]c2=O)CC1(C)O` (stereo unspecified), for which the inhibition was 0.5% (inactive).

Take `C[C@@H]1CN([C@@H](C)CO)C(=O)c2c(c3ccccc3n2C)-c2ccccc2CO[C@H]1CN(C)C(=O)C1CC1`: the inhibition is 0.47% (inactive).

For `O=C(CN1CCCC1)Nc1sc2c(c1C(=O)Nc1ccccc1)CCCC2`, the inhibition is 1.85% (inactive).

Consider `CCOC(=O)c1cn[nH]c1NC(=S)Nc1ccccc1`, for which the inhibition is 6.19% (active).

For the molecule `COc1ccc2c(CC(=O)OCC(=O)Nc3ccccc3[N+](=O)[O-])coc2c1`, the inhibition was 0.79% (inactive).

For `Cc1ccc(Nc2nc(N)nc(CSc3nnc(C)s3)n2)cc1`, the inhibition was 4.29% (active).

`NS(=O)(=O)c1ccc(CNC(=O)c2cc(S(=O)(=O)N3CCOCC3)ccc2N2CCCC2)cc1`: the inhibition was -0.73% (inactive).

As for `CC(C)CC1C(=O)N(Cc2cn(Cc3ccco3)nn2)CCS(=O)(=O)N1Cc1ccc(-c2ccc(Cl)c(Cl)c2)cc1` (stereo unspecified), the inhibition is -1.34% (inactive).

For the molecule `CSc1ncnc2c1ncn2CCCNCc1ccco1`, the inhibition was 0.14% (inactive).

For `COc1ccc(C(=O)NC2=NCCS2)c(OC)c1`, the inhibition was 0.9% (inactive).

For the molecule `COc1ccc(/C=C(/NC(=O)c2ccco2)C(=O)Nc2ccc(C(C)=O)cc2)cc1`, the inhibition is 4.81% (active).

With `O=C(C[C@H]1C[C@@H]2c3cc(NC(=O)C4CCC4)ccc3O[C@@H]2[C@H](CO)O1)NC1CCCCC1`, the inhibition was 1.37% (inactive).

Regarding `S=C1NC(c2ccccc2)=NCN1c1ccc(Br)cc1`, the inhibition is -1.46% (inactive).

With `CCCc1c(C)nc2scc(-c3ccc(Cl)cc3)n2c1=O`, the inhibition was 1.4% (inactive).

As to `COc1ccc(C(=O)Nc2cccc(NC(=O)c3ccc(OC)cc3OC)n2)c(OC)c1`, the inhibition was -0.74% (inactive).

As to `CCN(CC)CCN(C(=O)c1ccc2c(c1)CCCC2)c1nc2c(OC)cccc2s1`, the inhibition was -0.58% (inactive).

As for `Cc1cc2ccccc2n1CCNC(=O)COc1ccc2ccccc2c1`, the inhibition was -0.5% (inactive).

On to `COc1cccc(-c2nn(C)c3sc(C(=O)N4CCN(c5ccccc5)CC4)cc23)c1`, for which the inhibition is -1.01% (inactive).

For `COc1ccc(-c2nnc3ccc(SCc4ccccc4)nn23)cc1`, the inhibition is 0.1% (inactive).

Take `CNC(=O)C1CN(C(=O)c2cccc(S(=O)(=O)N3CCc4ccccc43)c2)c2ccccc2O1` (stereo unspecified): the inhibition was -2.16% (inactive).

Turning to `COc1ccc(OCc2n[nH]c(=S)n2N)cc1`, the inhibition was 0.95% (inactive).

As for `Cc1ccc(S(=O)(=O)Nc2nc3ccccc3s2)cc1[N+](=O)[O-]`, the inhibition is 5.09% (active).

Consider `COc1cc2sc(C)nc2cc1C`, for which the inhibition is -1.73% (inactive).

For the molecule `C/C(=N\NC(=S)NC1CCCCC1)c1ccc(C)o1`, the inhibition is 0.98% (inactive).

In the case of `O=C(c1ccncc1)N1CCN(S(=O)(=O)c2cccc([N+](=O)[O-])c2)CC1`, the inhibition was 0.88% (inactive).

For the molecule `Cc1cc(C)nc(NC(=O)c2cccc([N+](=O)[O-])c2)c1`, the inhibition is 0.73% (inactive).

Take `Cc1ccnc(SC2CC(=O)N(c3ccccc3)C2=O)n1` (stereo unspecified): the inhibition was 2.33% (inactive).

Turning to `CCC(=O)N1c2ccccc2NC2=C(C(=O)CCC2)C1c1ccco1` (stereo unspecified), the inhibition is -0.14% (inactive).
